Experimental data published in PubChem BioAssay (NCI).
The panel holds about 83,000 compounds, 20% with a hit somewhere; the sample as a whole holds those more often.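 In brief: 96-well plates, 48 h treatment, single concentration, percent growth endpoint.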 The source made the active and inactive calls. How the source made its calls: active means growth percent below 10; inactive means the rest.

Columns and labels:
Assay in all cases: NCI-60 one-dose screen, 48 h (100 = growth as untreated, 0 = no growth, -100 = all killed)
Conditions in all cases: 10 µM unless noted
HCT-15 colon = system: HCT-15 colon
HT29 colon = system: HT29 colon
SNB-75 CNS = system: SNB-75 CNS
SNB-19 CNS = system: SNB-19 CNS
U251 CNS = system: U251 CNS
PC-3 prostate = system: PC-3 prostate
SK-MEL-5 melanoma = system: SK-MEL-5 melanoma
UACC-62 melanoma = system: UACC-62 melanoma
LOX IMVI melanoma = system: LOX IMVI melanoma
SK-MEL-28 melanoma = system: SK-MEL-28 melanoma
SK-MEL-2 melanoma = system: SK-MEL-2 melanoma
EKVX NSCLC = system: EKVX NSCLC
SN12C renal = system: SN12C renal
UO-31 renal = system: UO-31 renal
TK-10 renal = system: TK-10 renal
ACHN renal = system: ACHN renal
CAKI-1 renal = system: CAKI-1 renal
CCRF-CEM leukemia = system: CCRF-CEM leukemia
MOLT-4 leukemia = system: MOLT-4 leukemia

Measured: growth

O=C(/C=C(O)/C=C/c1ccc(SC(F)(F)F)cc1)/C=C/c1ccc(SC(F)(F)F)cc1
inactive: HCT-15 colon 88.5% | HT29 colon 83.2% | SNB-75 CNS 115% | SNB-19 CNS 90.3% | U251 CNS 66.5% | PC-3 prostate 81% | SK-MEL-5 melanoma 91.4% | UACC-62 melanoma 75.9% | LOX IMVI melanoma 72% | SK-MEL-28 melanoma 100% | SK-MEL-2 melanoma 101% | EKVX NSCLC 111% | SN12C renal 94.2% | UO-31 renal 73.1% | TK-10 renal 101% | ACHN renal 102% | CAKI-1 renal 96% | CCRF-CEM leukemia 60.7% | MOLT-4 leukemia 76.1%

CCCCCCOc1ccc(/C=N/Nc2cc(C)nc3ccc(Cl)cc23)cc1
active: HCT-15 colon -87.2% | HT29 colon -42.3% | SNB-75 CNS -44.6% | SNB-19 CNS 2.26% | U251 CNS -68.2% | PC-3 prostate -39.4% | LOX IMVI melanoma -94.5% | SK-MEL-28 melanoma -30.3% | SN12C renal -84.6% | UO-31 renal -89.8% | TK-10 renal -51.4% | ACHN renal -92% | CAKI-1 renal 3.33% | CCRF-CEM leukemia -9.5% | MOLT-4 leukemia -26%
inactive: SK-MEL-5 melanoma 81.4% | UACC-62 melanoma 76.8% | SK-MEL-2 melanoma 93.9% | EKVX NSCLC 56.2%

Cc1cc(C(=O)/C=C/c2ccc[nH]2)ccc1-n1ccc(C(F)(F)F)n1
active: PC-3 prostate 6.59% | UO-31 renal -92.1%
inactive: HCT-15 colon 84.1% | HT29 colon 89.9% | SNB-75 CNS 63.2% | SNB-19 CNS 85.1% | U251 CNS 25.9% | SK-MEL-5 melanoma 98.2% | UACC-62 melanoma 84% | LOX IMVI melanoma 90.8% | SK-MEL-28 melanoma 100% | SK-MEL-2 melanoma 96.5% | EKVX NSCLC 87.4% | SN12C renal 63.4% | TK-10 renal 95.6% | ACHN renal 98.9% | CAKI-1 renal 83.8% | CCRF-CEM leukemia 13.1% | MOLT-4 leukemia 70.6%

O=C(CCN1CCCC1)Nc1ccc2c(NCCCCc3ccccc3)c3ccccc3nc2c1
active: HT29 colon 6.39% | SNB-19 CNS -49.5% | U251 CNS -57.8% | PC-3 prostate -56.8% | SK-MEL-5 melanoma -30.9% | LOX IMVI melanoma -89.3% | SK-MEL-28 melanoma -63.4% | SK-MEL-2 melanoma -7.21% | SN12C renal -60.8% | TK-10 renal -36.5% | CAKI-1 renal 9.94% | CCRF-CEM leukemia -25.2% | MOLT-4 leukemia -26.2%
inactive: HCT-15 colon 17% | SNB-75 CNS 16.6% | UACC-62 melanoma 65.2% | EKVX NSCLC 38.3% | UO-31 renal 37% | ACHN renal 24.8%

COc1ccccc1/C=C1\Oc2cc(OCCN3CCCC3)ccc2C1=O
inactive: HCT-15 colon 39.4% | HT29 colon 14% | SNB-75 CNS 90.5% | SNB-19 CNS 88.9% | U251 CNS 76.1% | PC-3 prostate 83% | SK-MEL-5 melanoma 87.2% | UACC-62 melanoma 97.3% | LOX IMVI melanoma 68.1% | SK-MEL-28 melanoma 91.8% | SK-MEL-2 melanoma 106% | EKVX NSCLC 85.9% | SN12C renal 88.8% | UO-31 renal 66.3% | TK-10 renal 97.9% | ACHN renal 94.2% | CAKI-1 renal 94.3% | CCRF-CEM leukemia 54.7% | MOLT-4 leukemia 68.7%

CCCCCN1C=C/C(=C\C(=O)N(C)c2ccc(Oc3ccccc3)cc2)c2ccccc21
inactive: HCT-15 colon 98.4% | HT29 colon 53.6% | SNB-75 CNS 104% | SNB-19 CNS 88.2% | U251 CNS 80.1% | PC-3 prostate 77.6% | SK-MEL-5 melanoma 62.6% | UACC-62 melanoma 76.9% | LOX IMVI melanoma 86.6% | SK-MEL-28 melanoma 102% | SK-MEL-2 melanoma 98% | EKVX NSCLC 56.6% | SN12C renal 87.5% | UO-31 renal 85.3% | TK-10 renal 92.1% | ACHN renal 102% | CAKI-1 renal 93.1% | CCRF-CEM leukemia 75.4% | MOLT-4 leukemia 70.8%

CCN(CC)c1ccc(/C=N/NC(=O)CSc2nc3ccccc3c(=O)n2CCc2ccc(S(N)(=O)=O)cc2)c(O)c1
inactive: HCT-15 colon 25.9% | HT29 colon 42.4% | SNB-75 CNS 59.2% | SNB-19 CNS 53.9% | U251 CNS 31.7% | PC-3 prostate 45% | SK-MEL-5 melanoma 29.4% | UACC-62 melanoma 15.5% | LOX IMVI melanoma 11.5% | SK-MEL-28 melanoma 47.9% | SK-MEL-2 melanoma 38.5% | EKVX NSCLC 33.8% | SN12C renal 28.2% | UO-31 renal 28.2% | TK-10 renal 31.3% | ACHN renal 28.7% | CAKI-1 renal 36%
active: CCRF-CEM leukemia 7.41% | MOLT-4 leukemia 7.09%

COc1ccc2c(c1)C(=O)CC(c1ccccc1OC)O2 (configuration not stated)
inactive: HCT-15 colon 93.1% | HT29 colon 107% | SNB-75 CNS 80.4% | SNB-19 CNS 98.8% | U251 CNS 98.4% | PC-3 prostate 104% | SK-MEL-5 melanoma 98.7% | UACC-62 melanoma 85.8% | LOX IMVI melanoma 89.3% | SK-MEL-28 melanoma 106% | SK-MEL-2 melanoma 102% | EKVX NSCLC 73.2% | SN12C renal 94.6% | UO-31 renal 96.9% | TK-10 renal 169% | ACHN renal 101% | CAKI-1 renal 89.2% | CCRF-CEM leukemia 109% | MOLT-4 leukemia 81%
